# Measured values taken from PubChem BioAssay AID841 (Emory University Molecular Libraries Screening Center, 2007).
# In all, about 140,000 compounds went through this assay and about 2,100 (1.5%) were called active. No stated cut-off is given here; in the data, active means protection mostly above about 24% (no sharp cut-off); inactive means mostly below about 26%. This excerpt belongs to a sample that is enriched for actives.
# Experiment: compounds protecting cells from measles virus cytopathic effect, primary screen, measles RdRp inhibitor project, single point, MLSMR library, absorbance (AID 841)
# Conditions: Measles virus-infected cells, CPE protection, at 4 µM, hits give high values
row,SMILES,protection (pct of control)
1,CCC(=O)CC(c1ccc([N+](=O)[O-])cc1)c1c(O)c2ccccc2oc1=O (stereo not given),15.5% (inactive)
2,COC(=O)C(O)(c1ccc(NC(=O)c2ccco2)c(OC)c1)C(F)(F)F (stereo not given),3.68% (inactive)
3,C=CCN1C(=O)C2(C(C(=O)OCC)=C(N)Oc3c2c(=O)oc2ccccc32)c2ccccc21 (stereo not given),81% (active)
4,Cc1nc2ccccn2c1P(=S)(N1CCCCC1)N1CCCCC1,4.18% (inactive)
5,CC(=O)Nc1ccccc1C(=O)OCC(=O)c1cccc2ccccc12,26.2% (inactive)
6,COc1c(O)ccc2c1-c1c3c(cc4c1C(C2)N(C)CC4)OCO3 (stereo not given),6.07% (inactive)
7,CC(C(=O)Nc1ccc(Cl)cc1Cl)N1CC=C(c2ccccc2)CC1 (stereo not given),9.49% (inactive)
8,Cc1ccc(N2C(=O)NC(=O)C(CCc3ccncc3)(Cc3cccc(Cl)c3Cl)C2=O)cc1 (stereo not given),7.36% (inactive)
9,CCOC(=O)C(O)(c1ccc(N=Cc2ccccc2O)c(C)c1)C(F)(F)F (stereo not given),5.53% (inactive)
10,CCN(N=Nc1nonc1OC)c1nonc1OC,5.4% (inactive)
11,O=C1NC(=O)C(CCc2ccccn2)(Cc2cccc(Cl)c2Cl)C(=O)N1c1ccc(Br)cc1 (stereo not given),10.4% (inactive)
12,CN(C)c1ccc(/C=C2\CC3C4CC=C5CC(O)CCC5(C)C4CCC3(C)C2=O)cc1 (stereo not given),2.96% (inactive)
13,Cc1cccc(-n2c(O)c(/C=N/N3CCOCC3)c(=O)[nH]c2=S)c1,1.74% (inactive)
14,CNC(=O)N(C)c1nnc(C(C)(C)C)s1,54.7% (active)
15,CCOC(=O)CC1=C(C(=O)OCC)C2(C(=O)N1)C(C(=O)OC)=C(N)Oc1ccccc12 (stereo not given),9.79% (inactive)
16,O=c1[nH]c(=S)n(C2CC2)c(O)c1/C=N/N1CCOCC1,5.81% (inactive)
17,COc1ccc(C2N3CC(C)(C)CN23)cc1 (stereo not given),8.77% (inactive)
18,O=C(C1CC(=O)N(C2CCCC2)C1)N1CCC2(CC1)OCCO2 (stereo not given),38.9% (active)
19,Cc1nn(Cc2ccccc2Cl)c(Cl)c1C(=O)OC(C(=O)NC(N)=O)C(C)C (stereo not given),14% (inactive)
20,CN1CCN(c2cc(N3CCNCC3)ccc2[N+](=O)[O-])CC1,21.6% (inactive)
21,Cn1c(C(=O)N2CCC(C(=O)N3CCC4(CC3)OCCO4)CC2)cc2sccc21,8.88% (inactive)
22,CC(C)N(CC#CCC1(O)c2ccccc2-c2ccccc21)C(C)C,14.5% (inactive)
23,CC(=O)N(C1=NCCCS1)c1ccccc1F,62.1% (active)
24,CCOC(=O)C(O)(c1ccc(N)c(OC)c1)C(F)(F)F (stereo not given),3.68% (inactive)
25,COC(=O)CN1C(=O)C2(C(C(=O)OC)=C(N)Oc3ccccc32)C2=C1CC(C)(C)CC2=O (stereo not given),2.86% (inactive)
26,Cc1ccnc(-n2c(C)cc(/C=C3\C(=O)NC(=S)N(C)C3=O)c2C)c1,5.91% (inactive)
27,CCOC(=O)C(O)(c1ccc(NC(=O)c2ccco2)c(OC)c1)C(F)(F)F (stereo not given),39.8% (active)
28,Cc1cccc(OP(=O)(Oc2cccc(C)c2)OC(c2ccccc2)C(F)(F)F)c1 (stereo not given),1.45% (inactive)
29,CN(C)C(=O)Oc1ccc(OCc2cccc[n+]2C)cc1,6.21% (inactive)
30,c1ccc2sc(C3CCCNC3)nc2c1 (stereo not given),54.6% (active)
